# Shn3 3UTR inh: inhibitors of Schnurri-3 3'UTR reporter in osteoblasts; Clone20 osteoblast Shn3 3'UTR firefly luciferase, 24 h; inhibition, % at 12.5 µM; 360,000 compounds, 0.52% hits;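 active = mean inhibition of at least 75% with every replicate also reaching 75%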
# HIF-2a block: HIF-2a inhibition; 786-0 RCC cells HIF-2a reporter, luciferase luminescence, overnight; inhibition, % at 18.8 µM; 360,000 compounds, 0.72% hits; AID 624352;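 active = inhibition of the luminescence signal of 40% or more relative to plate controls, in a single-dose primary screen at 18.75 µM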
# LMP1 NFkB inh: reduces LMP1-driven NF-kappaB luciferase signal | 350,000 compounds, 0.69% hits | LMP1-induced NF-kappaB luciferase reporter cells, luminescence | inhibition, % at 12.5 µM; in the data active = inhibition above about 41%
# Peg3 promoter: reduces Peg3 promoter-driven luciferase expression in HeLa; HeLa PEG-Prom luciferase reporter, luminescence, overnight; inhibition, % at 20 µM; 360,000 compounds, 1.7% hits; AID 588405;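 active = inhibition of at least 50% at 20 µM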
# CF NFkB inh: inhibitors of cystic fibrosis induced NF-kB | AID 588850 | 360,000 compounds, 0.86% hits | KKLEB NF-kB-GFP reporter, PAF-induced, GFP fluorescence overnight | inhibition, % at 5 µM;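 active = at least 50% inhibition at 5 µM, scaled per plate between neutral and stimulator controls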;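 note: PAF is a Pseudomonas aeruginosa culture filtrate used as stimulus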
# KKLEB tox: CF airway cell cytotoxicity counter-screen; KKLEB CF airway cells viability, ATPlite luminescence, overnight; hits give low values; cells stimulated with P. aeruginosa culture filtrate; activity change (cytotoxicity), % at 5 µM; 360,000 compounds, 0.36% hits; AID 602141;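 active = corrected activity change at or below -50% at 5 µM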
# Hits are given with their value; . = inactive; / = no result shown. Rows were chosen to be rich in hits. Some 2.9% of all compounds tested hit in one or more screens of this group.
SMILES,Shn3 3UTR inh,HIF-2a block,LMP1 NFkB inh,Peg3 promoter,CF NFkB inh,KKLEB tox
CCOc1ccc(C(=O)Nc2cccc(-c3nc4cccnc4o3)c2)cc1Cl,.,.,.,90,.,.
COC(=O)c1ccccc1OCC(=O)N1CCN(c2ccc(OC)cc2)CC1,.,.,.,.,.,.
COc1ccc(/C=C\C(=O)NCc2ccc3c(c2)cc(C)n3C)cc1OC,.,.,67,.,.,.
O=C(Nc1nnc(C23CC4CC(CC(C4)C2)C3)s1)c1ccc(N2C(=O)CCC2=O)cc1,.,.,80.8,.,.,.
COc1ccc(-c2nn(-c3ccccc3)cc2/C=N/NC(=O)c2ccc(Br)o2)cc1,.,.,.,89.6,.,.
O=Cc1nccc2ccccc12,.,.,.,.,.,.
COC(=O)c1cnn(-c2nc(OC)cc(OC)n2)c1C,.,.,.,.,.,.
CN(Cc1ccccc1)C(=O)COc1cc(Cl)ccc1Cl,.,.,.,.,.,.
CC1=C(C(=O)OCc2ccccc2)C(c2cccc(Cl)c2Cl)NC(=O)N1CCCCCC(=O)O (centres undefined),.,.,.,.,.,.
O=C1C2C(c3ccccc3)CC=CC2[C@H](c2ccoc2)N1Cc1ccccc1 (some centres undefined),.,.,.,.,.,.
O=C1c2ccccc2C(=O)C1c1nccc2ccccc12,.,.,.,88,.,-65
CC(C)c1ccc(/C=C2\SC(=S)N(CCC(=O)N3CCCCC3CCO)C2=O)cc1 (centres undefined),.,86,.,.,.,.
Cc1ccc(S(=O)(=O)N2CCN(Cc3ccsc3)CC2)cc1,.,.,.,.,.,.
COc1cc(/C=C\C(=O)O)cc(S(=O)(=O)N2CCCCCC2)c1OC,.,.,.,.,.,.
Cc1ccc(OCc2cc(C(=O)N3CCN(c4ccccc4)CC3)no2)cc1C,.,.,.,.,.,.
CCSCc1nnc(SCC(=O)Nc2ccc(F)cc2)n1CC,.,.,.,.,.,.
CCN(c1ccccc1)S(=O)(=O)c1ccc(Cl)c(NC(=O)CN(C)Cc2cccc(F)c2)c1,91,.,.,.,.,.
COc1ccc(C)cc1N=Nc1ccc(O)c2ncccc12,90,.,86,.,.,.
CC(=C\c1ccccc1)/C=C1/SC(=S)N(CCC(=O)O)C1=O,.,81.3,.,.,.,.
Cc1c(CCOC(=O)CC23CC4CC(CC(C4)C2)C3)sc[n+]1CC(=O)c1ccc(Br)cc1,94,.,.,.,.,.
COc1cc(/C=C2\COC/C(=C\c3cc(OC)c(OC)c(OC)c3)C2=O)cc(OC)c1OC,96,93,91,105,93,-67
O=C(/C=C\Nc1cccc(F)c1)c1cccs1,.,.,.,.,.,.
Cc1[nH]c2c(ccc3ccccc32)c1C1C(CCN)C1(C)C (centres undefined),.,.,.,100,.,.
O=C(NC(c1ccc(-c2ccccc2)cc1)c1cnccn1)C1CCN(CCCOc2ccccc2)CC1 (centres undefined),.,.,/,102.7,.,.
COc1ccc(S(=O)(=O)NCCCN2CCCC2=O)cc1OC,.,.,.,.,.,.
SMILES,Shn3 3UTR inh,HIF-2a block,LMP1 NFkB inh,Peg3 promoter,CF NFkB inh,KKLEB tox
COc1ccc(CCNC(=O)c2ccc(-c3cccc([N+](=O)[O-])c3)o2)cc1OC,.,.,.,.,.,.
COc1cc2c(cc1NC(=O)c1ccccc1-c1ccccc1C(=O)O)-c1ccccc1C2,.,.,.,.,.,.
CCOC(=O)C(C)Sc1nc(-c2cccs2)ccc1C#N (centres undefined),.,.,60,.,.,.
Cc1ccsc1C(=O)NNC(=O)CCN1CCN(c2ccccc2)CC1,.,.,.,.,.,.
Cc1ccccc1NC(=O)C(Cl)=C(Cl)Cl,.,.,90,55,.,.
O=C(NC1CCCCCC1)c1c2c(nc3ccccc13)CCN(Cc1ccccc1)C2,.,.,.,.,.,.
CCCS(=O)(=O)c1nnnn1-c1cccc(OC)c1,99,.,.,102,90,.

# From PubChem
